Measured values: the supplement of paper PMC10646978
± gives the standard deviation.

How the values were obtained:
Details in all cases: modulator concentration 10 µM
[1] = test system: RAW-Dual (murine macrophage reporter line); experiment: NF-kB reporter (SEAP) activity fold change vs agonist alone; higher = enhanced NF-kB activity
How it was run: (§1)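 RAW-Dual murine macrophage reporter cells were plated at 50 000 per well in 384-well plates, pin-transferred compound to 10 μM final, and pre-incubated for 1 hour at 37 °C before a PRR agonist was added and the cells incubated overnight. NF-κB activity was read from supernatant SEAP with QUANTI-Blue at 620 nm absorbance, and IRF activity from Lucia luciferase with QUANTI-Luc by luminescence. Each signal was expressed as fold change by dividing by the mean agonist-only control on the same plate. Two replicate plates were averaged, with errors obtained by propagation.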

[2] = test system: RAW-Dual (murine macrophage reporter line); experiment: IRF reporter (Lucia luciferase) activity fold change vs agonist alone; higher = enhanced IRF activity
How it was run: as §1

[3] = test system: RAW-Dual (murine macrophage reporter line); experiment: viability score (confluency relative to resting cells, overnight) (fraction); higher = more viable, active = viable (0.7 or more)
How it was run: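 Confluency was the readout: RAW-Dual macrophages were imaged with IncuCyte after an overnight exposure to compound at 10 μM final. IncuCyte software produced two masks over all imaged wells. The viability score expresses confluency against resting cells, and both masks had to exceed 70% of resting cells for a compound to meet the cutoff.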

[4] = agonist: CpG ODN 1826 0.5 ug/mL

Structure (SMILES) | NF-kB reporter [1, 4] | NF-kB reporter ([1]; agonist: LPS 0.1 ug/mL) | NF-kB reporter ([1]; agonist: MPLA […]) | IRF reporter ([2]; agonist: 3'3'-cGAMP 10 ug/mL) | IRF reporter ([2]; agonist: LPS 0.1 ug/mL) | IRF reporter ([2]; agonist: MPLA […]) | viability score [3]
O=[N+]([O-])c1ccc2nc(S)sc2c1 | 0.847 ± 0.068 | 1.11 ± 0.15 | 1.11 ± 0.027 | 0.82 ± 0.082 | 0.986 ± 0.12 | 1.03 ± 0.15 | 0.992 (active)
Cc1ccc(/C(=C\CN2CCCC2)c2ccccn2)cc1.Cl.O | 0.96 ± 0.26 | 1.11 ± 0.056 | 1.05 ± 0.073 | 0.672 ± 0.03 | 1.09 ± 0.13 | 1.31 ± 0.18 | 0.553 (inactive)
Cc1cc(C)c(-c2csc(NC(=O)C=Cc3cccs3)n2)c(C)c1 | 0.618 ± 0.048 | 0.873 ± 0.091 | 1.44 ± 0.066 | 1.02 ± 0.071 | 1.12 ± 0.097 | 1.89 ± 0.17 | 0.8 (active)
CN1CC(c2ccccc2)OC1=O (centres undefined) | 1.06 ± 0.17 | 0.949 ± 0.083 | 1.08 ± 0.093 | 1.07 ± 0.033 | 1.32 ± 0.2 | 1.29 ± 0.23 | 1 (active)
Cn1nc(CNS(=O)(=O)c2cccc(C(F)(F)F)c2)c2c1CCCC2 | 0.981 ± 0.052 | 0.98 ± 0.092 | 1.21 ± 0.13 | 0.987 ± 0.085 | 1.06 ± 0.15 | 1.05 ± 0.27 | 0.926 (active)
CCOC(=O)C1=C(C)OC(N)=C(C#N)C1c1ccc(O)c(OCC)c1 (centres undefined) | 1.19 ± 0.075 | 1.04 ± 0.064 | 1.07 ± 0.099 | 0.939 ± 0.038 | 1.31 ± 0.12 | 1.16 ± 0.11 | 1.01 (active)
CNC(=NC#N)NCCSCc1nc[nH]c1C | 0.952 ± 0.073 | 0.94 ± 0.11 | 1.03 ± 0.16 | 1.01 ± 0.032 | 1.21 ± 0.14 | 1.36 ± 0.16 | 1.03 (active)
CNCC[C@H](Oc1cccc2ccccc12)c1cccs1.Cl | 0.377 ± 0.037 | 0.925 ± 0.1 | 1.29 ± 0.069 | 1.41 ± 0.1 | 1.16 ± 0.18 | 1.24 ± 0.31 | 0.323 (inactive)
CCC(O)=C(C#N)c1nc2ccccc2n1C | 1.12 ± 0.12 | 0.938 ± 0.061 | 1.18 ± 0.064 | 0.792 ± 0.033 | 1.02 ± 0.07 | 1.37 ± 0.15 | 0.995 (active)
Cc1ccc(C(=O)NC2CCN(c3ccc4nncn4n3)C2)c(C)c1 (centres undefined) | 0.957 ± 0.13 | 1.02 ± 0.081 | 1.15 ± 0.15 | 1.03 ± 0.066 | 0.995 ± 0.18 | 0.935 ± 0.42 | 1 (active)
CC1(C)Cc2ccccc2C(C[N+](=O)[O-])=N1 | 0.899 ± 0.07 | 0.901 ± 0.1 | 1.65 ± 0.61 | 0.963 ± 0.056 | 1.26 ± 0.08 | 1.38 ± 0.13 | 0.997 (active)
C=CCN1C(=O)C(C)(C)COc2cc(NC(=O)c3ccc(Br)o3)ccc21 | 1.25 ± 0.11 | 0.93 ± 0.21 | 1.07 ± 0.037 | 0.53 ± 0.046 | 0.933 ± 0.096 | 0.982 ± 0.24 | 0.994 (active)
Nc1ccn([C@H]2CC[C@@H](CO)O2)c(=O)n1 | 1.05 ± 0.13 | 1.1 ± 0.081 | 1.02 ± 0.09 | 1.03 ± 0.088 | 0.976 ± 0.06 | 1.02 ± 0.081 | 0.995 (active)
O=C(CN1CCN(c2ccccc2F)C1=O)N1CCCC(Oc2cnccn2)C1 (centres undefined) | 0.831 ± 0.039 | 0.931 ± 0.075 | 1.08 ± 0.062 | 1.02 ± 0.053 | 1.26 ± 0.27 | 1.37 ± 0.47 | 0.965 (active)
O=C(NC1CC2CCC1C2)c1ccccc1 (centres undefined) | 0.907 ± 0.09 | 0.994 ± 0.081 | 0.972 ± 0.046 | 1.02 ± 0.11 | 1.01 ± 0.13 | 0.869 ± 0.15 | 0.995 (active)
COC(=O)CNC(c1ccccc1)c1cc(Br)ccc1NC(=O)c1ccccc1Br (centres undefined) | 0.826 ± 0.07 | 0.777 ± 0.041 | 1.52 ± 0.053 | 0.632 ± 0.035 | 1.1 ± 0.14 | 1.52 ± 0.22 | 0.988 (active)
CS(=O)(=O)N(CC(=O)NCCSCc1cccc(Cl)c1)c1cccc(Cl)c1 | 0.978 ± 0.16 | 0.986 ± 0.079 | 1.1 ± 0.15 | 1.02 ± 0.033 | 1.08 ± 0.11 | 1.24 ± 0.42 | 1 (active)
COC(=O)CCc1ccc(OCC(O)CNC(C)C)cc1 (centres undefined) [Prestw-1137] | 1.06 ± 0.087 | 1.06 ± 0.084 | 1.02 ± 0.081 | 0.951 ± 0.043 | 0.911 ± 0.067 | 0.827 ± 0.11 | 1 (active)
Cc1cc(=O)n(-c2ccccc2)n1C | 0.98 ± 0.18 | 1.02 ± 0.08 | 0.99 ± 0.095 | 1.02 ± 0.033 | 1.27 ± 0.18 | 1.22 ± 0.14 | 0.995 (active)
CN1CCC(=C2c3ccccc3C=Cc3ccccc32)CC1.Cl | 0.727 ± 0.13 | 0.808 ± 0.067 | 0.904 ± 0.048 | 0.794 ± 0.049 | 1 ± 0.19 | 0.974 ± 0.2 | 0.651 (inactive)
Cc1cc(=O)n2c(-c3cccc(NC(=O)c4ccc(C(F)(F)F)cc4)c3)csc2n1 | 0.824 ± 0.044 | 1.12 ± 0.09 | 1.68 ± 0.46 | 0.731 ± 0.035 | 1.28 ± 0.21 | 1.5 ± 0.44 | 0.99 (active)
CC(=O)N1CC(C(=O)Nc2cccc(Br)c2)C1 | 1.11 ± 0.063 | 1.05 ± 0.08 | 0.963 ± 0.031 | 0.932 ± 0.034 | 1.05 ± 0.062 | 0.971 ± 0.11 | 0.998 (active)
CC(=O)Nc1ccc(S(=O)(=O)N2CCCc3ccccc32)cc1 | 1.15 ± 0.092 | 0.888 ± 0.081 | 1.09 ± 0.1 | 1.13 ± 0.043 | 1.27 ± 0.24 | 1.54 ± 0.32 | 0.984 (active)
NC(=O)c1ncn([C@@H]2O[C@H](CO)[C@@H](O)[C@H]2O)n1 | 0.766 ± 0.17 | 1.07 ± 0.14 | 0.86 ± 0.084 | 1.16 ± 0.05 | 1.66 ± 0.22 | 1.77 ± 0.18 | 0.986 (active)
CCOC(=O)C1=C(C)NC(C)=C(C(=O)OC)C1c1ccccc1 (centres undefined) | 0.884 ± 0.1 | 0.831 ± 0.057 | 1.63 ± 0.059 | 0.609 ± 0.085 | 0.896 ± 0.037 | 0.79 ± 0.06 | 0.946 (active)
Cc1cc(OCc2nc(-c3ccc(Cl)cc3Cl)no2)ccc1Br | 1.03 ± 0.17 | 0.988 ± 0.12 | 1.63 ± 0.8 | 0.984 ± 0.039 | 1.15 ± 0.13 | 1.15 ± 0.21 | 1.01 (active)
Cc1ccc(C(=O)N2N=C(c3ccncc3)CC2(O)C(F)(F)F)cc1 (centres undefined) | 0.764 ± 0.062 | 0.831 ± 0.12 | 0.985 ± 0.097 | 0.86 ± 0.043 | 1.26 ± 0.081 | 1.29 ± 0.14 | 1.01 (active)
